Compound activity (PubChem)
ClpP mod: qHTS Assay for Activators of ClpP; ATP-dependent Clp protease proteolytic subunit (Bacillus subtilis (strain 168)), P80244; Potency, µM (doses to about 57.5 µM); hit rate 1.9% among 340,000; purified B. subtilis ClpP, FRET peptide cleavage, 20 min; active = well fitted falling curve with a large enough effect; inconclusive = small, poorly fitted or top-dose-only effect; inactive = no such curve, though single readings can be large or run the other way; also: the source files actives as falling curves though it sought activators and does not explain the sign; nearly all actives have a fitted effect of over 65% in size
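Buffer: 100 mM Tris/HCl pH8, 100 mM KCl, 0.05% low protease BSA, 2.5% glycerol, 0.01% Tween-20. ClpP 10 microg/mL final; 20 min RT; delta FRET normalized to ADEP and DMSO controls.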
PKM2 act: increases activity of human pyruvate kinase M2. purified PKM2, Kinase-Glo ATP luminescence, activation; response scale: 0% is enzyme alone, no compound. Potency, µM (doses to about 57.5 µM), actives largely listed as activators. hit rate 0.34% among 260,000. AID 1631; also: nearly all actives have a fitted effect of over 55% in size
Target sequence (P14618 whole entry, looked up): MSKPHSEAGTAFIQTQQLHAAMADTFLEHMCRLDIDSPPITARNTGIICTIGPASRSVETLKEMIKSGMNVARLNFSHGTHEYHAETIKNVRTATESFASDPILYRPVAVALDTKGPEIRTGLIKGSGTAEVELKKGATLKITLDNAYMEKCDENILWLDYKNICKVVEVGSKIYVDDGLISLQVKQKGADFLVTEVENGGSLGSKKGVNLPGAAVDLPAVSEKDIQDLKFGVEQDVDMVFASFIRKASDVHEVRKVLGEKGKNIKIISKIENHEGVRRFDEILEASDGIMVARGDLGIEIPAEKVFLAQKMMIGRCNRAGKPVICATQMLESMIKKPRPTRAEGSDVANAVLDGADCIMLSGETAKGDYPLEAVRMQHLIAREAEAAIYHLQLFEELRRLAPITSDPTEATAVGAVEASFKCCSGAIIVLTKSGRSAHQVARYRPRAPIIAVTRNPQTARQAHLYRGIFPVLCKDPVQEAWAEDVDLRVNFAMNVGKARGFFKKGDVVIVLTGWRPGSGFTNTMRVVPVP
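hPK-M2, >95% pure; 0.1 mM ADP / 0.5 mM PEP final; imidazole pH7.2 buffer w/ 7 mM MgCl2, 50 mM KCl; 1 h RT; Kinase-Glo lum. Intermediate enzyme activity for dual inhibitor/activator qHTS.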
NPSR antagonist: antagonists of human neuropeptide S receptor cAMP signaling | Q6W5P4 | CHO-NPSR cells, cAMP TR-FRET, antagonist mode | Potency, µM (titrated, usually from 38.3 µM), most hits filed as inhibitors | hit rate 1% among 220,000 | AID 1461; also: nearly all actives have a fitted effect of over 50% in size
IL-2 act: IL-2 activation | AID 652025 | hit rate 0.065% among 360,000 | IL-2 activation reporter assay, cell-based qHTS; stimulated with anti-CD3/CD4/CD28 beads; in transgenic mouse T cells | activation, % (series mostly up to about 46 µM); in the data active = activation above about 50%; inconclusive = mostly about 30% to 49%
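Unstimulated transgenic mouse T cells preincubated 60 min with compound, then stimulated with anti-CD3/anti-CD4-coated beads plus anti-CD28 for 18 h at 37 degrees C. IL-2 response read as EGFP and DsRed fluorescence by plate cytometry.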
Hits are given with their value; [ ] = remark or other dose. This is a sample that favours compounds with a hit; in the whole collection about 2% have one here. Unless noted, calls follow the shape of the dose curve; as a rule, active = well fitted curve in the direction sought with a large enough effect; inconclusive = small, poorly fitted or top-dose-only effect, or another doubt; inactive = no such curve, though single readings can be large; an effect the other way counts as inactive or inconclusive.

For CCOC(=O)c1[nH]c2ccc(OCC)cc2c1NC(=O)CN1CCN(c2ccccc2)CC1 the results were ClpP mod inconclusive, PKM2 act inactive, NPSR antagonist inactive and IL-2 act inactive.
Screening CC1=C/C(=N\OS(=O)(=O)c2ccccc2)C(C)=CC1=O returned ClpP mod inactive, PKM2 act inactive, NPSR antagonist 2.5µM and IL-2 act inactive.
Screening CC(C)(C)NC(=O)C1CCN(C(=O)c2ccc(-c3ccccc3)cc2)CC1 returned ClpP mod inactive, PKM2 act inactive, NPSR antagonist inactive and IL-2 act inactive.
Screening Cc1cc2c(cc1S(=O)(=O)Nc1cccc(F)c1)n(C)c(=O)c(=O)n2C returned ClpP mod inactive, PKM2 act 2µM and IL-2 act inactive.
Cc1ccc(-c2nc3cc(C)ccc3o2)cc1 was read as ClpP mod 31.6µM, PKM2 act inactive, NPSR antagonist inactive and IL-2 act inactive.
Screening COc1cc(CN2C[C@@H](CO)O[C@@H](n3cnc4c(NCCCO)ncnc43)C2)cc(OC)c1OC returned ClpP mod inactive and IL-2 act inactive.
Screening Cc1ccc2nc(SCC(=O)N3CCCC3)nc(=O)n2c1 returned ClpP mod 25µM and IL-2 act inactive.
Screening CC(NC(=O)Cn1c(-c2cccs2)cc2cc(F)ccc21)c1ccccc1 (stereo not drawn) returned ClpP mod 28.2µM.
CC1(C)CC(=O)C2=C(C1)NC(SCC(=O)Nc1ccccc1)=C(C#N)C2c1ccco1 (stereo not drawn) was read as ClpP mod inactive, PKM2 act inactive, NPSR antagonist inactive and IL-2 act inactive.
Screening CC1CCCC(NC(=O)c2ccc3c(=O)n(CC4CCCO4)c(=O)[nH]c3c2)C1C (stereo not drawn) returned ClpP mod 25µM, PKM2 act inactive, NPSR antagonist inactive and IL-2 act inactive.
`CCC(=O)Nc1ccc(C(=O)CSc2nnc(-c3ccc(O)cc3)n2CC2CCCO2)cc1OC` (stereo not drawn) gave ClpP mod inactive, PKM2 act inactive, NPSR antagonist inactive and IL-2 act inactive.
Screening Clc1ccc(Cl)c(OCc2cc(-c3ccccc3Cl)on2)c1 returned ClpP mod 14µM, PKM2 act inactive, NPSR antagonist inactive and IL-2 act inactive.
CCCc1nc(N2CCCC2)c(C#N)c2c1CCCC2 was read as ClpP mod 32µM, PKM2 act inactive, NPSR antagonist inactive and IL-2 act inactive.
`C=CS(=O)(=O)N(Cc1ccc(Cl)c(Cl)c1)C[C@@H](O)CO` gave ClpP mod inactive and IL-2 act inactive.
For O=C(OCC(=O)N1CCN(c2ccccc2)CC1)c1ccc2ncsc2c1 the results were ClpP mod inactive, PKM2 act inactive, NPSR antagonist inactive and IL-2 act inactive.
For COc1ccc(C2=CC(c3cccc(C)c3)n3nnnc3N2)cc1 (stereo not drawn) the results were ClpP mod 31.6µM.
Screening NC(=O)c1ccc(NC(=O)COC(=O)/C=C/c2cn(-c3ccccc3)nc2-c2cccnc2)cc1 returned ClpP mod 28.2µM, PKM2 act inactive, NPSR antagonist inactive and IL-2 act inactive.
`O=S(=O)(c1ccc2c(c1)OCCO2)N1CCN(Cc2ccccc2)CC1` gave ClpP mod inactive, PKM2 act inactive, NPSR antagonist inactive and IL-2 act inactive.
`c1ccc(-c2noc(-c3ccccc3-c3ccccc3)n2)cc1` gave ClpP mod inactive, PKM2 act inactive, NPSR antagonist inactive and IL-2 act inactive.
CCCCC(=O)NCCc1cc2ccc(OC)cc2[nH]c1=O was read as ClpP mod 25µM, PKM2 act inactive, NPSR antagonist inactive and IL-2 act inactive.
`CCN(CC)CCCN(C(=O)c1ccccc1F)c1nc(-c2ccc(OC)cc2)cs1` gave PKM2 act inactive and IL-2 act inactive.
`O=C(c1ccc(-c2ccccc2)cc1)N1CCN(c2ccccc2)CC1` gave ClpP mod inactive, PKM2 act inactive[11.5 µM] and IL-2 act inactive.
`O=c1c2[nH]c3ccc(F)cc3c2ncn1CCCN1CCOCC1` gave ClpP mod 20µM, PKM2 act inactive, NPSR antagonist inactive and IL-2 act inactive.
For O=S1(=O)CC(O)C(N2CCCCC2)C1 (stereo not drawn) the results were ClpP mod 11µM, PKM2 act inactive, NPSR antagonist inactive and IL-2 act inactive.
Screening COc1cccc2c1nc(C)c1cc(C)oc12 returned ClpP mod 28µM, PKM2 act inactive, NPSR antagonist inactive and IL-2 act inactive.
Screening COCCCn1c(-c2ccc(OC)cc2)nc2nc3ccccc3nc21 returned PKM2 act inactive and NPSR antagonist inactive.
`CCc1nnc(NS(=O)(=O)c2ccc(NC(=O)Nc3ccc(OC)cc3)cc2)s1` gave ClpP mod inactive, PKM2 act inactive and IL-2 act inactive.
O=C(Nc1ccc(Cl)cc1)OCc1cc(-c2ccccc2Cl)on1 was read as ClpP mod inactive, PKM2 act inactive, NPSR antagonist inactive and IL-2 act inactive.
COc1ccc(C(=O)CSc2nnc(-c3ccoc3C)n2CC2CCCO2)cc1 (stereo not drawn) was read as ClpP mod inactive, PKM2 act inactive, NPSR antagonist inactive and IL-2 act inactive.
CC(C)c1ccc2oc(-c3ccc(NC(=O)c4ncn[nH]4)cc3)nc2c1 was read as ClpP mod inconclusive, PKM2 act inactive, NPSR antagonist inactive and IL-2 act inactive.
Screening O=C(Cn1c(-c2cccs2)cc2ccccc21)N1CCN(c2ccc(Cl)cc2)CC1 returned ClpP mod 10µM.
`O=C(Cn1c(-c2cccs2)cc2cc(F)ccc21)N1CCN(c2ccccc2)CC1` gave ClpP mod 16µM.
Screening O=C1c2cc(S(=O)(=O)NCCO)ccc2-c2ccc(S(=O)(=O)NCCO)cc21 returned PKM2 act 5.62µM, NPSR antagonist inactive and IL-2 act inactive.
Screening Fc1ccc(-c2nc3ccncc3[nH]2)cc1 returned ClpP mod inactive, PKM2 act inactive, NPSR antagonist inactive and IL-2 act inactive.
`O=C(O)CCC(=O)N1CCN(c2ccccn2)CC1` gave ClpP mod 25µM, PKM2 act inactive, NPSR antagonist inactive and IL-2 act inactive.
`CC(C)(C)C(=O)/C=c1\s/c(=C\c2ccc(-c3ccc([N+](=O)[O-])cc3)o2)c(=O)n1CC(=O)NC(N)=O` gave PKM2 act inactive, NPSR antagonist inactive and IL-2 act 164.1.
O=C(c1nn2c(C(F)(F)F)cc(-c3ccc(F)cc3)nc2c1Cl)N1CCOCC1 was read as ClpP mod inactive, PKM2 act inactive, NPSR antagonist inactive and IL-2 act inactive.
COc1ccc(-c2noc(-c3cccs3)n2)cc1OC was read as PKM2 act inactive, NPSR antagonist inactive and IL-2 act inactive.
`CC(=O)C[C@H](O)CC(=O)[C@H]1OC(=O)[C@H](C)CCCCc2ccccc21` gave ClpP mod inactive and IL-2 act inactive.
COc1ccc2sc(-c3ccc(S(C)(=O)=O)cc3)c(-c3ccc(SC)cc3)c2c1 was read as ClpP mod inactive and IL-2 act inactive.
COc1cc(NC(=O)c2cccnc2)ccc1-c1cc2ccccc2oc1=O was read as PKM2 act inactive and NPSR antagonist inactive.
`O=C(COc1ccccc1Cl)Nc1ccc(OCc2cc(=O)n3ccsc3n2)cc1` gave ClpP mod inactive.
`COc1cccc(OCc2nn3c(=O)c(-c4ccccc4)nnc3s2)c1` gave IL-2 act inactive.
`COc1ccc(N2C(=O)c3ccccc3NC2c2ccc(OC)c(Cn3nnc4ccccc43)c2)cc1` (stereo not drawn) gave ClpP mod 32µM, PKM2 act inactive, NPSR antagonist inconclusive and IL-2 act inactive.
